Measurements reported in PubChem BioAssay (NCI).
Compounds without any hit were thinned out: in the full panel of roughly 79,000, 15% have a hit. Active and inactive are the calls of the source. Rule as the data show it: active = growth inhibition above about 70%; inactive = the rest.

Columns and labels:
[1] = NCI Yeast Anticancer Drug Screen. Data for the rad50 strain (AID 155);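 also: 0% = growth of vehicle-only cultures of the same strain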; details: S. cerevisiae rad50 strain growth inhibition, active compounds read high; at 50.0 µM unless noted
How it was run: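 Compounds were tested on a yeast strain with an engineered DNA damage repair alteration; the reported value is growth inhibition normalised to vehicle treatment.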

[2] = NCI Yeast Anticancer Drug Screen. Data for the mec2-1 strain (AID 157); details: S. cerevisiae mec2-1 strain, active compounds read high; at 50.0 µM unless noted
How it was run: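 Cells of the genetically defined mec2-1 yeast strain are incubated with test compound. Inhibition of growth is calculated against vehicle-treated controls.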

[3] = NCI Yeast Anticancer Drug Screen. Data for the sgs1 mgt1 strain (AID 161);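 also: 0% = growth of cultures given vehicle only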; details: S. cerevisiae sgs1 mgt1 strain, active compounds read high; at 50.0 µM unless noted
How it was run: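 Read-out: growth inhibition vs vehicle controls. Cells: mutant yeast strain deficient in DNA damage repair.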

[4] = NCI Yeast Anticancer Drug Screen. Data for the cln2 rad14 strain (AID 165);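 also: 0% = growth equal to vehicle treated cultures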; details: S. cerevisiae cln2 rad14 strain, active compounds read high; at 50.0 µM unless noted
How it was run: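 The screen exposed genetically defined yeast (cln2 rad14) to test compounds and scored growth inhibition relative to vehicle-treated controls.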

[5] = NCI Yeast Anticancer Drug Screen. Data for the bub3 strain (AID 167); details: S. cerevisiae bub3 mutant strain, active compounds read high; at 50.0 µM unless noted
How it was run: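 Growth of a checkpoint-deficient yeast mutant is measured after compound exposure. Values represent inhibition relative to vehicle.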

[6] = NCI Yeast Anticancer Drug Screen. Data for the mlh1 rad18 strain (AID 175); details: S. cerevisiae mlh1 rad18 strain growth inhibition, active compounds read high; at 50.0 µM unless noted
How it was run: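 Compound-treated yeast growth, normalised to vehicle controls. Strain bears defined DNA repair mutations.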

Measured: growth inhibition

Cc1ccc(O)cc1N(C)C
inactive: [1] -18.4% | [2] -3.95% | [3] -12.7% | [4] -35% | [5] -6.25% | [6] -3.65%

CC(C)(C)OC(=O)CC(NC(=O)OC(C)(C)C)C(=O)NC(C(=O)O)C(O)c1ccccc1 (stereo not given)
inactive: [1] -19.4% | [2] -24.9% | [3] -15.3% | [4] -22.9% | [5] -9.45% | [6] -28.6%

C[N+]1(C)N=C([O-])N(c2ccccc2Cl)C1=O
inactive: [1] 21.4% | [2] -27.4% | [3] -6.6% | [4] -37.5% | [5] 1.15% | [6] 18.1%

CN(C)c1ccc(/C=C/C=C2\C=Cc3ccccc32)cc1
inactive: [1] 0.55% | [2] -17.9% | [3] -6% | [4] -26.2% | [5] -0.25% | [6] -2.75%

C=CCOCC(O)CNCC(O)COCC=C (stereo not given)
inactive: [1] -36.9% | [2] -33.7% | [3] -24.9% | [4] 14.3% | [5] -31.2% | [6] 5.2%

[N-]=[N+]=NC1(N=[N+]=[N-])C(=O)Nc2ccccc2C1=O (stereo not given)
inactive: [1] 15.5% | [2] 14.8% | [3] 2.55% | [4] 3.65% | [5] -10.2% | [6] 12.6%

Oc1c(CN2CCOCC2)ccc(CN2CCOCC2)c1O
inactive: [1] 13.4% | [2] 17.3% | [3] -14.1% | [4] 4.55% | [5] 16.1% | [6] 35.5%

O=C(O)CC(CS(=O)O)C(=O)O (stereo not given)
inactive: [1] -9.65% | [2] -11.2% | [3] -13.4% | [4] 1.05% | [5] 1.15% | [6] -3.7%

COc1ccc(N2CC[N+](c3ccc(N(C)C)cc3)=C2C2=[N+](c3ccc(N(C)C)cc3)CCN2c2ccc(OC)cc2)cc1
inactive: [1] 0.3% | [2] -6.8% | [3] -17.4% | [4] -7.6% | [5] -10.2% | [6] 20.5%

COc1ccc(/C=C2/C/C(=C/c3ccc(OC)cc3)C2=O)cc1
inactive: [1] 14.2% | [2] 9.25% | [3] 10.2% | [4] 7.2% | [5] 4.65% | [6] 15%

OCC1OCOC(CO)(CO)C1O (stereo not given)
inactive: [1] 1.15% | [2] 0.05% | [3] 8.1% | [4] -44.3% | [5] 21.7% | [6] 3.75%

CC(C)c1ccc(/C(C(=O)O)=C(\O)C(=O)O)cc1
inactive: [1] -14.4% | [2] -7.25% | [3] -15.4% | [4] 29.9% | [5] -31.6% | [6] -7.45%

C=C(C)C1CCC2(C)C1CCC1(C)C2CCC2C3(C)C4OC(OC4=O)C(C)(C)C3CCC21C (stereo not given)
inactive: [1] -0.8% | [2] -20% | [3] 11.8% | [4] 0.1% | [5] 17.6% | [6] -53%

O=C(O)C1CCC(=O)N1Cc1c[nH]c2ccccc12 (stereo not given)
inactive: [1] -2.2% | [2] -7.4% | [3] -10.2% | [4] -0.15% | [5] 15.4% | [6] -10.8%

O=C1OC(c2ccccc2)=N/C1=C/C=C/c1ccco1
inactive: [1] -10.9% | [2] -5.45% | [3] -6% | [4] -9.75% | [5] -1.6% | [6] -40.3%

CC1CC(C)OC(c2ccc(Cl)cc2)O1 (stereo not given)
inactive: [1] 20.8% | [2] 14.5% | [3] 17.2% | [4] -28.8% | [5] -2.15% | [6] 19.1%

Clc1ccc(/C=N\OCc2ccc(Cl)c(Cl)c2)cc1Cl
inactive: [1] -9.85% | [2] -13.1% | [3] 2.1% | [4] -17.9% | [5] -4.85% | [6] -5.25%

O=C(OC1OCC(OCc2ccccc2)C(OCc2ccccc2)C1OCc1ccccc1)c1ccccc1 (stereo not given)
inactive: [1] 22.6% | [2] -21.5% | [3] -3.9% | [4] -24.3% | [5] -4.2% | [6] -9.15%

CCC1([N+](C)(C)C)CSC1C (stereo not given)
inactive: [1] 5.15% | [2] 2.9% | [3] 4.35% | [4] -26.6% | [5] -8.65% | [6] -0.95%

Cc1ccc(Nc2ccc(C)cc2[N+](=O)[O-])cc1
inactive: [1] 18.3% | [2] -2.25% | [3] 32.9% | [4] 15.1% | [5] 31.6% | [6] 17.6%

CC(=O)c1cccc(NC(=O)Oc2cc(=O)oc3ccccc23)c1
inactive: [1] 5.75% | [2] 19.3% | [3] 12.4% | [4] -4.6% | [5] 38.2% | [6] 29.5%

Cc1ccc(C2OC3=C(Nc4ccc([N+](=O)[O-])cc4N3)C2=O)cc1 (stereo not given)
inactive: [1] 10.1% | [2] 7.75% | [3] 8.65% | [4] 12.8% | [5] -4.35% | [6] 3.25%

CC(=O)OC1c2ccccc2CCCCCCC12OCCO2 (stereo not given)
inactive: [1] -25.1% | [2] -36.4% | [3] -53.2% | [4] 1.8% | [5] -36.3% | [6] -7.25%

Cc1cc(C)c2nccc(NCCCN(C)C)c2c1[N+](=O)[O-]
inactive: [1] 5.65% | [2] 5% | [3] -1.8% | [4] 5.35% | [5] -10.8% | [6] -78.5%

CCOC(=O)c1sc(C(=O)O)cc1-c1cccs1
inactive: [1] 3.9% | [2] 9.65% | [3] 11.5% | [4] -5.6% | [5] -10.6% | [6] 15%

CCC(C)(C)NC(N)=O
inactive: [1] 13.1% | [2] 22.6% | [3] 8.55% | [4] -34.2% | [5] 8.55% | [6] 23.7%

CCc1c(CC)c(CC)c(CC)c(CC)c1CC
inactive: [1] -42.3% | [2] -14.7% | [3] -36.4% | [4] -39% | [5] 1.05% | [6] -31.8%

CCC1CC(=O)c2ccccc2O1 (stereo not given)
inactive: [1] 0.65% | [2] 9.55% | [3] -20.4% | [4] -2.55% | [5] 5.4% | [6] 0.4%

O=C(Cc1ccc(CC(=O)NCCCCc2ccccc2)cc1)NCCCCc1ccccc1
inactive: [1] 0.75% | [2] -3.25% | [3] -14.9% | [4] -8.85% | [5] -7.9% | [6] 13.1%

CCOC(=O)c1[nH]c(=O)[nH]c(=O)c1[N+](=O)[O-]
inactive: [1] 0.4% | [2] -3.75% | [3] 7.15% | [4] 3.4% | [5] -11.9% | [6] -2.3%

CS(=O)(=O)CS(C)(=O)=O
inactive: [1] 18.9% | [2] 6.15% | [3] 8.2% | [4] 14.5% | [5] 0.25% | [6] 27.9%

CC(CN(C)C)C(=O)/C=C/c1ccc(Cl)cc1 (stereo not given)
inactive: [1] 20% | [2] 19% | [3] 1.75% | [4] 2.8% | [5] -13.7% | [6] 18.4%

CCC(CC)C(=O)OC1CCCCC1
inactive: [1] 9.9% | [2] 5.25% | [3] 13.8% | [4] -7.8% | [5] 4.8% | [6] 5.35%

CC1OC(O[C@H]2CC[C@]3(C)[C@H]4CC=C5[C@@H]6[C@@H](C)[C@H](C)CC[C@]6(C(=O)OC6OC(CO)C(O)C(O)C6O)CC[C@@]5(C(=O)O)[C@]4(C)CC[C@H]3C2(C)C)C(O)C(O)C1O (stereo not given in full)
inactive: [1] -11.8% | [2] -1.8% | [3] -31.6% | [4] -29.5% | [5] -23.2% | [6] -40.5%

Cc1noc(NS(=O)(=O)c2ccc(Nc3nc(CC(=O)Nc4ccccc4)cs3)cc2)c1C
inactive: [1] 18.4% | [2] -19.1% | [3] 17.2% | [4] 12.7% | [5] -17.1% | [6] 9.2%

O=C(O)c1c[nH]c2cc(OCc3ccc4ccccc4c3)ccc2c1=O
inactive: [1] 20.2% | [2] 2.55% | [3] -11.3% | [4] -2.05% | [5] -3.05% | [6] 6.55%

OCC1OC(n2cnc3c2NC=NC[C@H]3O)C(O)C1O (stereo not given in full)
inactive: [1] 32.4% | [2] -3.8% | [3] 25.4% | [4] -7.55% | [5] 6.25% | [6] 25.8%

CC1CC(=O)CC(C)(C)N1 (stereo not given)
inactive: [1] -9.4% | [2] -9% | [3] 3.2% | [4] -2.4% | [5] 5.85% | [6] -7.25%

N#CC1=C(NC(N)=O)CCCC1
inactive: [1] -0.7% | [2] 36.7% | [3] 10.7% | [4] 35.3% | [5] 10.1% | [6] 5.45%

O=C(CC(=O)c1ccc(OC(=O)c2ccccc2)cc1O)c1ccccc1
inactive: [1] -12.7% | [2] -4.95% | [3] -2.8% | [4] -16.1% | [5] 8% | [6] -27.6%
